# In the supplement of paper PMC8253809:
# Tests used:
# Test in all cases: growth inhibition (% activity, log2 RLU normalised to DMSO / staurosporine); higher = more growth inhibition
# Conditions in all cases: 33 µM
# [1] = test system: DIPGX29 (H3.3 K27M diffuse intrinsic pontine glioma line)
# Method in brief: (§1)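 pHGG cell lines and H9-derived neural stem cells were grown on Geltrex-coated 384-well plates. Approved drugs were added by pin tool at a single final concentration of about 33 μM, in triplicate, for 7 days at 37 °C, 5% CO2. CellTiter-Glo luminescence was log2-transformed and normalised per plate to % activity between solvent and positive control wells. The growth-inhibition value is the median over replicates.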
# [2] = test system: DIPGX37 (H3.3 K27M diffuse intrinsic pontine glioma line)
# Method in brief: as §1
# [3] = test system: DIPGX7 (H3.3 K27M diffuse intrinsic pontine glioma line)
# Method in brief: as §1
# [4] = test system: DIPGX9 (diffuse intrinsic pontine glioma line)
# Method in brief: as §1
# [5] = test system: HGGX39 (paediatric high-grade glioma line)
# Method in brief: as §1
# [6] = test system: HGGX6 (H3.3 G34R paediatric high-grade glioma line)
# Method in brief: as §1
# [7] = test system: HNSC
# Method in brief: as §1
# [8] = test system: SUDIPGIV (diffuse intrinsic pontine glioma line)
# Method in brief: as §1
# [9] = test system: SUDIPGVI (diffuse intrinsic pontine glioma line)
# Method in brief: as §1
# [10] = test system: SUDIPGXIII (diffuse intrinsic pontine glioma line)
# Method in brief: as §1
SMILES,growth inhibition [1],growth inhibition [2],growth inhibition [3],growth inhibition [4],growth inhibition [5],growth inhibition [6],growth inhibition [7],growth inhibition [8],growth inhibition [9],growth inhibition [10]
C[C@@](Cc1ccc(O)c(O)c1)(NN)C(=O)O,-0.229%,0.519%,-0.935%,2.31%,-0.733%,0.427%,-1.19%,0.65%,2.9%,1.25%
C#CC1(O)CCC2C3CCc4cc(OC)ccc4C3CCC21C (stereo not given),0.518%,-0.765%,-0.178%,1.8%,0.428%,1.53%,-0.897%,-1.25%,2.06%,-0.164%
C[C@]12CCC(=O)C=C1[C@@H]1C[C@@H]1[C@H]1[C@@H]3[C@@H]4C[C@@H]4[C@@]4(CCC(=O)O4)[C@@]3(C)CC[C@@H]12,0.956%,1.46%,0.0985%,0.611%,2.45%,2.65%,0.782%,0.914%,2.83%,0.882%
CC(=O)O[C@H]1C(=O)[C@@]2(C)[C@H]([C@H](OC(=O)c3ccccc3)[C@]3(O)C[C@H](OC(=O)[C@H](O)[C@@H](NC(=O)c4ccccc4)c4ccccc4)C(C)=C1C3(C)C)[C@]1(OC(C)=O)CO[C@@H]1C[C@@H]2O,9.71%,8.37%,6.36%,22%,32.7%,16.2%,60.4%,25.9%,6.74%,6%
CCOc1nc2cccc(C(=O)O)c2n1Cc1ccc(-c2ccccc2-c2nnn[nH]2)cc1,0.354%,-0.496%,0.489%,-0.089%,0.622%,1.65%,1.93%,-0.153%,0.98%,-0.345%
Cn1cnc([N+](=O)[O-])c1Sc1ncnc2[nH]cnc12,15.9%,9.81%,21.6%,13.8%,18.2%,18.5%,55.8%,32.2%,8.24%,17.1%
C=C1[C@H](CO)[C@@H](O)C[C@@H]1n1cnc2c(=O)[nH]c(N)nc21,-0.461%,0.828%,-0.963%,1.66%,0.038%,2.68%,0.984%,-0.629%,0.432%,2.42%
Cc1cc2c(s1)Nc1ccccc1N=C2N1CCN(C)CC1,1.66%,3.63%,1.48%,2.04%,4.5%,0.504%,3.31%,3.12%,3.75%,-0.29%
Nc1nc(=O)c2c([nH]1)NC[C@H](CNc1ccc(C(=O)N[C@@H](CCC(=O)O)C(=O)O)cc1)N2C=O,1.44%,1.17%,2.14%,0.677%,1.92%,0.872%,35.4%,2.82%,-2.53%,0.25%
Cc1cnc(C(=O)O)c[n+]1[O-],1.49%,2.38%,1.7%,5.6%,1.15%,2.68%,3.09%,1.14%,1.26%,0.57%
CN(Cc1cc(Br)cc(Br)c1N)C1CCCCC1,2.48%,1.22%,4.28%,3.08%,5.14%,1.81%,7.22%,3.97%,3.03%,-1.94%
CCn1nc(C(=O)O)c(=O)c2cc3c(cc21)OCO3,0.16%,0.624%,-0.169%,-0.854%,0.711%,1.66%,0.841%,-0.519%,-0.803%,0.089%
COc1ccc2[nH]cc(CCNC(C)=O)c2c1,-2.35%,-0.423%,-1.32%,-1.49%,-1.11%,-2.19%,-1.52%,-1.67%,-0.827%,-1.28%
C=CCc1cc(OC)c(O)c(C(=O)NCCO)c1,-2.1%,0.086%,-1.32%,0.81%,-1.9%,-0.129%,-0.87%,-1.83%,0.104%,-0.0438%
CCOc1ccc2nc3cc(N)ccc3c(N)c2c1,-0.121%,2.61%,2.68%,3.22%,-1.26%,1.77%,2.09%,1.88%,-0.000958%,1.33%
Cc1nc(-c2ccc(OCC(C)C)c(C#N)c2)sc1C(=O)O,0.052%,-0.105%,1.2%,1.34%,2.02%,3.15%,-1.07%,-0.558%,-0.306%,1.95%
CO/N=C(\C(=O)N[C@@H]1C(=O)N2C(C(=O)O)=C(CSC(=O)c3ccco3)CS[C@H]12)c1csc(N)n1,-1.65%,1.16%,-1.04%,-0.83%,0.968%,-1.16%,-1.6%,1.14%,-0.598%,0.953%
O=C(O)COCCN1CCN(C(c2ccccc2)c2ccc(Cl)cc2)CC1 (stereo not given),1.96%,2.21%,3.97%,2.72%,4.64%,3.15%,3.36%,-0.252%,2.48%,0.283%
NC(=O)CC[C@H](N)C(=O)O,-1.66%,0.802%,-0.27%,0.17%,-0.498%,-1.45%,-2.34%,-1.24%,1.4%,-0.384%
CC(=O)OCC(=O)NCCCOc1cccc(CN2CCCCC2)c1,-1.28%,1.04%,-1.47%,-0.989%,-1.44%,0.942%,-4.85%,-2.05%,-0.427%,-1.04%
COc1ccc2c(c1)c(CC(=O)OCC(=O)O)c(C)n2C(=O)c1ccc(Cl)cc1,4.7%,5.04%,3.74%,5.54%,6.62%,4.04%,6.99%,-0.727%,5.09%,1.16%
COC(=O)C1=C(C)NC(C)=C(C(=O)OC)C1c1ccccc1[N+](=O)[O-],-2.53%,-2.53%,0.0754%,3.5%,-0.258%,-0.288%,8.49%,-2.66%,-7.47%,-0.486%
